# Assay results: PubChem BioAssay (EPA / NIEHS)
# Inconclusive results are not listed. Activity calls are given as the source filed them. The calls were made as follows: active = hit-call score of the fitted dose curve at least 0.9, where 1 is the maximum; inconclusive = response in the unintended direction; inactive = score below 0.9.
# Target: Sodium channel protein type 1 subunit alpha (Rattus norvegicus) (UniProt P04774)
# Test: NVS_IC_rNaCh_site2: NovaScreen (NVS) Ion Channel Assay for rat Sodium Channel, Site 2 (NaCh) (AID 2283322);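 also: hit means loss of radioligand binding signal relative to DMSO so AC50 marks displacement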
# In short: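 Initial duplicate single-point testing at 25 uM, followed by concentration-response runs for actives. Binding of radioligand to rat forebrain membranes quantified after 1 h via filter-based radiodetection.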
Structure (SMILES),outcome,AC50
CC=Cc1ccc(OC)c(OC)c1,inactive,
C[C@@H]1CCN(C(=O)[C@H](CCCN=C(N)N)NS(=O)(=O)c2cccc3c2NC[C@H](C)C3)[C@@H](C(=O)O)C1,,894 nM (active)
CCCCC(CC)COC(C)=O (stereo unspecified),inactive,

# Target: rat Thyrotropin Releasing Hormone Receptor (TRH), Trhr (gene 25570) (UniProt Q01717)
# Test: NVS_GPCR_rTRH: NovaScreen (NVS) G Protein-Coupled Receptor Assay for rat Thyrotropin Releasing Hormone Receptor (TRH) (AID 2283329);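 also: hit means lower bound tracer signal versus DMSO baseline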
# In short: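 Rat forebrain membrane prep, radioligand displacement, filter scintillation readout at 4 h. Single conc 25 uM, duplicate; actives retested as concentration series. DMSO = negative control/baseline.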
# Sequence of rat Thyrotropin Releasing Hormone Receptor (TRH), Trhr (gene 25570) (Q01717 whole entry, looked up): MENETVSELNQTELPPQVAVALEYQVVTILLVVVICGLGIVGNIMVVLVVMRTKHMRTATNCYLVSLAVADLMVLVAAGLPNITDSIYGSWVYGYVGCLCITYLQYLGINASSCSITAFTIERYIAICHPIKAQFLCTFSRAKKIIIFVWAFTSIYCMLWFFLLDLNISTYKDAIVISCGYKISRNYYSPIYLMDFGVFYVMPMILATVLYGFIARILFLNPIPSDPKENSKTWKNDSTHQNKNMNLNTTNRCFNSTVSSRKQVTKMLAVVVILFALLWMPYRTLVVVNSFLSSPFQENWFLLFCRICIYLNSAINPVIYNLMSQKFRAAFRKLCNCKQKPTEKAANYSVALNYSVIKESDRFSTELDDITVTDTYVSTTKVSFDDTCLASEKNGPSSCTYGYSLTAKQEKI
row,Structure (SMILES),outcome
1,C=C[Si]1(C)O[Si](C)(C=C)O[Si](C)(C=C)O[Si](C)(C=C)O1 (stereo unspecified),inactive
2,CCOC(=O)C1OC1c1ccccc1 (stereo unspecified),inactive
3,O=C1OC(=O)c2c(Cl)c(Cl)c(Cl)c(Cl)c21,inactive
4,CCCCCCCCC=CCCCCCCCC1=NCCN1CCO,inactive
5,OC[C@H]1O[C@@H]2O[C@H]3[C@H](O)[C@@H](O)[C@@H](O[C@H]4[C@H](O)[C@@H](O)[C@@H](O[C@H]5[C@H](O)[C@@H](O)[C@@H](O[C@H]6[C@H](O)[C@@H](O)[C@@H](O[C@H]7[C@H](O)[C@@H](O)[C@@H](O[C@H]8[C@H](O)[C@@H](O)[C@@H](O[C@H]9[C@H](O)[C@@H](O)[C@@H](O[C@H]1[C@H](O)[C@H]2O)O[C@@H]9CO)O[C@@H]8CO)O[C@@H]7CO)O[C@@H]6CO)O[C@@H]5CO)O[C@@H]4CO)O[C@@H]3CO,inactive
6,CCCCCCCCSCCO,inactive
7,C=CC(C)(O)CCC=C(C)C (stereo unspecified),inactive
8,C=Cc1ccc(C)cc1,inactive
9,CCCCCCCCCCCCCCN(CCO)CCO,inactive
10,CCCCCCCCN1CCCC1=O,inactive
11,CCCCCC(=O)CC,inactive
12,COC(=O)c1ccc(C)cc1C1=NC(C)(C(C)C)C(=O)N1 (stereo unspecified) (tested in a mixture with another compound),inactive
13,CN(C)c1cccc(O)c1,inactive
14,CCC(=O)O[C@@H]1C[C@H]2CC[C@]1(C)C2(C)C,inactive
15,CCCCCCCCCCCC(=O)OCC(O)CO (stereo unspecified),inactive
16,CN1CCOCC1,inactive
17,O=CCc1ccccc1,inactive
18,C1=CC2C3C=CC(C3)C2C1 (stereo unspecified),inactive
19,CCNCCO,inactive
20,CC(=O)O[C@H]1C[C@@H]2CC[C@@]1(C)C2(C)C,inactive
21,COS(=O)(=O)O,inactive
22,OCCc1ccccc1,inactive
23,CC(C=O)Cc1ccc(C(C)(C)C)cc1 (stereo unspecified),inactive
